Assay: growth modulation of vineyard yeast isolate – strain RM11-1a, OD600, basal, 24 h, primary screen (AID 1177);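 also: cultures grown under basal conditions with no added stressor; test concentration not given here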
Details: S. cerevisiae RM11-1a growth, OD600, 24 h; higher = more signal, called active from +8 up or from −8 down

z-score, inactive:
COC(=O)[C@@]1(Cc2ccc(F)cc2)[C@H]2c3cc(C(=O)N(C)C)n(CCN4CCOCC4)c3C[C@H]2CN1C(=O)c1ccccc1 0.7
C[N+](C)(C)CCCCCCNC(=O)[C@@H]1C[C@@H]2C(=O)N[C@@H](Cc3ccccc3)C(=O)N2[C@@H]1c1ccc(O)cc1 -0.0653
CO[C@H]1O[C@H](CO)[C@@H](OC(=O)Nc2ccc(C(F)(F)F)cc2)[C@H](OC(=O)Nc2ccccc2-c2ccccc2)[C@@H]1OC(=O)Nc1ccccc1-c1ccccc1 1.21
C=C(CCCC)/C(=C/C[C@H](OC(C)=O)c1cccc(OCCO)c1)c1cc(C(=O)OC)ccc1OC -0.515
COc1ccc([Si](C)(C)[C@H]2[C@H](CCn3cc([C@H](O)c4ccccc4)nn3)O[C@@]3(C(=O)N(C)c4c(Br)cc(C)cc43)[C@@H]2C)cc1 1.01
COCCOC(=O)N1C(=O)[C@@]2(c3cc(C#CC4(O)CCCCCC4)ccc31)[C@H](C(=O)N1CCc3cc(OC)c(OC)cc3C1)[C@H]1C(=O)O[C@H](c3ccccc3)[C@H](c3ccccc3)N1[C@@H]2c1ccc(O)cc1 1.39
C=CCOC(=O)[C@H]1[C@@H]2C(=O)O[C@@H](c3ccccc3)[C@@H](c3ccccc3)N2[C@@H](c2ccc(OCCOC(=O)[C@H]3C[C@H]4C(=O)NCC(=O)N4[C@H]3c3ccc(O)cc3)cc2)[C@]12C(=O)Nc1ccc(I)cc12 1.7
COCCOC(=O)N1C(=O)[C@@]2(c3cc(C#CC4=CCCCC4)ccc31)[C@H](c1ccc(OCCO)cc1)N1[C@H](c3ccccc3)[C@H](c3ccccc3)OC(=O)[C@H]1[C@@H]2C(=O)N1CCCCCCC1 -0.766
CCOC(=O)C1=C(C(=O)OCC)N(S(=O)(=O)CC[Si](C)(C)C)[C@H](c2ccccc2)CC1 1.73
C=CCC(OC(C)=O)[C@@H]1[C@@H](N(Cc2cc3ccccc3o2)C(=O)c2ccc(-c3ccccc3)cc2)c2cc(OCCCO)ccc2N1C(=O)c1ccc2ccccc2n1 (some centres not stated) 0.913
O=C1O[C@@H](c2ccccc2)[C@@H](c2ccccc2)N2[C@@H](c3ccc(O)cc3)[C@]3(C(=O)Nc4ccc(C#CC5=CCCCC5)cc43)[C@@H](C(=O)N3CCCCCCC3)[C@H]12 -0.976
COCCOC(=O)N1C(=O)[C@@]2(c3cc(C#CCC(C(=O)OC)C(=O)OC)ccc31)[C@H](C(=O)N1CCc3cc(OC)c(OC)cc3C1)[C@H]1C(=O)O[C@H](c3ccccc3)[C@H](c3ccccc3)N1[C@@H]2c1ccc(O)cc1 1.34
C=C(/C(=C/C[C@H](OC(=O)c1ccncc1)c1ccccc1OCCO)c1cc(C(=O)OC)ccc1OC)C(C)C 0.0488
NCCCC[C@@H]1NC(=O)[C@H]2C[C@@H](C(=O)O)[C@@H](c3cccc(OCCO)c3)N2C1=O 1.08
CCCCN1CC=CC23O[C@@H]4/C=C\CCC(C)OC(=O)C4[C@H]2C(=O)N(C(C)CO)[C@@H]3C1=O (some centres not stated) 0.549
CC(=O)c1ccc(C(O)C2C=CC3C(=O)NC(=O)C3N2Nc2ccc(Cl)cc2Cl)cc1 (configuration not stated) 1.39
C[N+](C)(C)CCCC[C@@H]1NC(=O)[C@H]2C[C@@H](C(=O)NCCCCCNC(=O)CS)[C@@H](c3ccc(O)cc3)N2C1=O -2.28
CN(C)CCCCNC(=O)[C@H]1C[C@H]2C(=O)N[C@@H](Cc3ccccc3)C(=O)N2[C@H]1c1cccc(OCCO)c1 -0.372
NC(=O)NCC#Cc1ccc2c(c1)[C@]1(C(=O)N2)[C@H](C(=O)Nc2nc3ccccc3s2)[C@H]2C(=O)O[C@H](c3ccccc3)[C@H](c3ccccc3)N2[C@@H]1c1ccc(OCCO)cc1 1.27
CC(C)CNC(=O)[C@@H]1c2ccccc2C(=O)N(Cc2ccccc2Cl)[C@H]1c1ccc(CO)cc1 -0.239
C=CCNC(=O)[C@H]1[C@@H]2C(=O)O[C@@H](c3ccccc3)[C@@H](c3ccccc3)N2[C@@H](c2ccc(O)cc2)[C@]12C(=O)Nc1ccc(C#CC3=CCCCC3)cc12 1.87
CN(C)C(=O)[C@]1(Cc2ccccc2CN=[N+]=[N-])N=C(c2ccc(OCCCO)cc2)O[C@@H]1c1ccccc1N=[N+]=[N-] 1.37
